Test systems include NCI-H23 lung; NCI-H226 lung; NCI-H322M lung; HOP-62 NSCLC; NCI-H460 lung; HOP-92 NSCLC; NCI-H522 lung; A549/ATCC NSCLC; 786-0 renal; COLO 205 colon; DU-145 prostate; K-562 leukemia; MALME-3M melanoma; MDA-MB-231 breast; RXF 393 renal; SF-268 CNS; SF-295 CNS; SF-539 CNS; UACC-257 melanoma; M14 melanoma.
What all share (test): NCI-60 one-dose screen, 48 h (100 = growth as untreated, 0 = no growth, -100 = all killed)
What all share (details): 10 µM unless noted

The source of these data is PubChem BioAssay (NCI).

This is part of a sample that, as a whole, favours compounds with a hit. Of some 83,000 tested, about 20% had one in any assay.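 The endpoint reported here, percent growth, reads 100 for growth as untreated, 0 for no net growth and -100 for all cells dead.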 A number with no mark means an inactive call. The source made the active and inactive calls. Rule for the calls: active = growth percent below 10; inactive = the rest.

`COc1cc(-c2nc3ccccc3s2)ccc1OCc1nc2n(n1)S(=O)(=O)c1ccccc1N2c1ccccc1`: the growth was 109% in the test on NCI-H23 lung; 95.7% in the test on NCI-H226 lung; 92.9% with NCI-H322M lung; 88.2% in the test with HOP-62 NSCLC; 110% with NCI-H460 lung; 70.8% with HOP-92 NSCLC. The growth was 85.4% in the test on NCI-H522 lung; 110% with A549/ATCC NSCLC; 95.1% in the test on 786-0 renal; 113% in the test with COLO 205 colon; 110% with DU-145 prostate; 81.7% in the test with K-562 leukemia. Besides, the growth was 66.7% in the test with MALME-3M melanoma; 79.5% with MDA-MB-231 breast; 114% in the test on RXF 393 renal; 102% with SF-268 CNS; 107% in the test with SF-295 CNS; 104% in the test on SF-539 CNS. Moreover, the figures for the growth in the test with UACC-257 melanoma and in the test on M14 melanoma were 112% and 120%, respectively.

Take `NC(=O)C1=C[C@H]2[C@H]3C=C[C@@]2(O)C(=O)O[C@@H]3O1`: the growth in the test on NCI-H23 lung is 67%; with NCI-H226 lung, 47.6%; in the test on NCI-H322M lung, 93.8%; with HOP-62 NSCLC, 82.3%; with NCI-H460 lung, 99.2%; in the test with HOP-92 NSCLC, 40.7%. For the same compound, the growth is 63.3% in the test on NCI-H522 lung; 80.7% with A549/ATCC NSCLC; 61.4% with 786-0 renal; 38.8% with COLO 205 colon; 45.9% in the test on DU-145 prostate; 61.8% with K-562 leukemia. In addition, the growth with MALME-3M melanoma was 4.54% (active); in the test with MDA-MB-231 breast, 61.5%; in the test on RXF 393 renal it was 8.42% (active); in the test on SF-268 CNS, 58.2%; in the test on SF-295 CNS it was 88.5%; in the test with SF-539 CNS, 65.6%. The results for the growth in the test on UACC-257 melanoma and in the test on M14 melanoma were 28.9% and 32%, respectively.

`Cc1cn(-c2cc(C(=O)Nc3cccc(-n4ccc5c(NC(=O)c6ccccc6)nccc54)c3)cc(C(F)(F)F)c2)cn1`: the growth with NCI-H23 lung is 22.5%; with NCI-H226 lung it was 33.8%; in the test on NCI-H322M lung, 32.9%; in the test with HOP-62 NSCLC it was 31.5%; with NCI-H460 lung, -13.3% (active); with HOP-92 NSCLC it was -6.29% (active). Besides, the growth in the test on NCI-H522 lung is -7.45% (active); in the test with A549/ATCC NSCLC it was -19% (active); with 786-0 renal it was -70.6% (active); with COLO 205 colon, -20.1% (active); in the test with DU-145 prostate, -9.55% (active); in the test on K-562 leukemia, 4.74% (active). In addition, the growth in the test on MALME-3M melanoma is 25.2%; with MDA-MB-231 breast it was 4% (active); with RXF 393 renal it was -89.8% (active); in the test on SF-268 CNS, 12%; with SF-295 CNS it was -12.3% (active); in the test on SF-539 CNS, -12.1% (active). The growth in the test with UACC-257 melanoma is 40.6%; in the test on M14 melanoma, 11.9%.

For the compound `CC(=O)Nc1ccc([I+]c2ccc([N+](=O)[O-])cc2)cc1`, the growth with NCI-H23 lung is 84.6%; in the test with NCI-H226 lung, 79.9%; with NCI-H322M lung, 94.8%; in the test with HOP-62 NSCLC, 96.4%; in the test with NCI-H460 lung, 104%; in the test on HOP-92 NSCLC it was 90.5%. Besides, the growth in the test with NCI-H522 lung was 46.5%; in the test on A549/ATCC NSCLC, 98.9%; in the test on 786-0 renal, 98.3%; in the test with COLO 205 colon, 63.4%; in the test on DU-145 prostate it was 107%; in the test on K-562 leukemia, 69.3%. For the same compound, the growth in the test on MALME-3M melanoma was 43.6%; in the test on MDA-MB-231 breast, 113%; with RXF 393 renal, 129%; in the test with SF-268 CNS, 99.4%; in the test with SF-295 CNS, 118%; in the test with SF-539 CNS, 101%. The growth in the test on UACC-257 melanoma is 90.4%; with M14 melanoma, 83%.

Take `COc1cc(-c2nc(SCC(=O)Nc3ccc(C(C)=O)cc3)[nH]c(=O)c2C#N)cc(OC)c1OC`: the growth in the test with NCI-H23 lung is 38.4%; in the test with NCI-H226 lung it was 58.5%; in the test with NCI-H322M lung it was 45.3%; with HOP-62 NSCLC, 20.7%; in the test on NCI-H460 lung, 5.79% (active); with HOP-92 NSCLC it was 10.3%. The growth with NCI-H522 lung was -14.5% (active); in the test on A549/ATCC NSCLC, 19.8%; in the test with 786-0 renal, 35.5%; in the test on COLO 205 colon, -16.2% (active); in the test with DU-145 prostate it was 14.1%; in the test with K-562 leukemia it was 0.453% (active). Also, the growth with MALME-3M melanoma was 69.5%; with MDA-MB-231 breast, 19.7%; with RXF 393 renal it was 24.6%; with SF-268 CNS it was 26.9%; in the test on SF-295 CNS, 3.4% (active); with SF-539 CNS, -22.9% (active). Also, the growth was 53.7% in the test with UACC-257 melanoma and 5.17% (active) with M14 melanoma.

Take `Cc1ccc(NC(=O)CN2CCOCC2)cc1Cl`: the growth is 101% with NCI-H23 lung; 92.8% with NCI-H226 lung; 93.4% in the test on NCI-H322M lung; 91% with HOP-62 NSCLC; 100% with NCI-H460 lung; 80.8% in the test on HOP-92 NSCLC. The growth in the test with NCI-H522 lung was 76.5%; in the test on A549/ATCC NSCLC it was 95.3%; in the test on 786-0 renal, 95%; in the test with COLO 205 colon it was 102%; with DU-145 prostate, 102%; in the test on K-562 leukemia, 94.7%. The growth in the test with MALME-3M melanoma is 102%; in the test with MDA-MB-231 breast it was 96%; in the test on RXF 393 renal, 104%; in the test with SF-268 CNS, 103%; with SF-295 CNS, 94.3%; with SF-539 CNS it was 98.7%. In addition, the growth in the test with UACC-257 melanoma is 88.1%; with M14 melanoma it was 100%.

In the case of `CCCCCC/C=N/Nc1ccc([N+](=O)[O-])cn1`, the growth was 98.3% in the test on NCI-H23 lung; 99.1% in the test on NCI-H226 lung; 98.7% in the test on NCI-H322M lung; 87.8% with HOP-62 NSCLC; 112% in the test on NCI-H460 lung; 104% with HOP-92 NSCLC. For the same compound, the growth is 78.2% with NCI-H522 lung; 90.6% in the test with A549/ATCC NSCLC; 94.7% in the test with 786-0 renal; 98% with COLO 205 colon; 103% in the test on DU-145 prostate; 96.7% in the test on K-562 leukemia. The growth is 98.1% with MALME-3M melanoma; 98.7% in the test with MDA-MB-231 breast; 104% with RXF 393 renal; 103% with SF-268 CNS; 95.3% with SF-295 CNS; 93.7% with SF-539 CNS. The figures for the growth with UACC-257 melanoma and in the test with M14 melanoma were 88.7% and 90.4%, respectively.

Turning to `O=C(Nc1cccc(-n2ccc3c(NC(=O)c4ccccc4)nccc32)c1)c1cccc(C(F)(F)F)c1`, the growth was 20.8% in the test on NCI-H23 lung; 35.6% with NCI-H226 lung; 34.2% in the test on NCI-H322M lung; 36.4% with HOP-62 NSCLC; 3.05% (active) with NCI-H460 lung; 40.3% in the test with HOP-92 NSCLC. Besides, the growth was -45.2% (active) in the test with NCI-H522 lung; 7.84% (active) with A549/ATCC NSCLC; -14.6% (active) in the test on 786-0 renal; -44.5% (active) with COLO 205 colon; -10.9% (active) with DU-145 prostate; 12.1% in the test with K-562 leukemia. Also, the growth was 48.3% in the test with MALME-3M melanoma; 3.85% (active) in the test on MDA-MB-231 breast; -49.4% (active) with RXF 393 renal; 14.8% in the test with SF-268 CNS; -8.39% (active) in the test on SF-295 CNS; 4.4% (active) with SF-539 CNS. In addition, the results for the growth in the test on UACC-257 melanoma and in the test with M14 melanoma were 42.4% and 7.48% (active), respectively.
